We go through 46 sequences from article PMC10726135, “HNF4α isoforms regulate the circadian balance between carbohydrate and lipid metabolism in the liver”.

Whole data set: some 18,000 sequences, median “log2 normalized intensity” near 0.39, cut for the highest 2% near 6.6. Shown is part of a subset that was picked to be rich in the highest values.

The assay has as its target T1, HNF4alpha2 (COS-7 nuclear extract) (Homo sapiens, UniProt P41235 1-474).
T1 sequence: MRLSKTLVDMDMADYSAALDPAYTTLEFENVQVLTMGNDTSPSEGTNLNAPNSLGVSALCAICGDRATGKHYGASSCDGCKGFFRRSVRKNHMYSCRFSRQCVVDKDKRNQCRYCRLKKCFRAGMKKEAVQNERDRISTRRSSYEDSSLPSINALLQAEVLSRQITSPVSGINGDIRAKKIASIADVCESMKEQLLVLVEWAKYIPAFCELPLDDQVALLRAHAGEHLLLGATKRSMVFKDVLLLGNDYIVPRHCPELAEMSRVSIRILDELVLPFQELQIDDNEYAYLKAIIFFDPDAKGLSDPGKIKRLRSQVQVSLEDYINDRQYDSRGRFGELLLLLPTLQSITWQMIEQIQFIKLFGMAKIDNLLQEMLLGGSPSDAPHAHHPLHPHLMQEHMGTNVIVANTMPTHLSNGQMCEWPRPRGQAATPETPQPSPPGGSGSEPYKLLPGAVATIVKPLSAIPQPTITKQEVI
In words: protein-binding microarray; COS-7 nuclear extract on double-stranded Agilent 4x180k PBM; binding buffer, salt, pH and temperature not given in the material; high values mean tight binding. To be noted: chain copies: 2; label: 3' end of strand 1 on the slide; dsDNA, one strand shown. The procedure, abridged: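 COS-7 cells were transiently transfected by CaPO4 with an expression vector for a human HNF4α isoform, and nuclear extracts were prepared from them. The extracts were applied to a custom Agilent SurePrint G3 4x180k array of double-stranded ~60-nt oligonucleotides, with ~44,000 test sequences spotted in quadruplicate. An Agilent G2565CA scanner imaged bound HNF4α at 2-µm resolution. Binding signal is the background-corrected, normalized gProcessedSignal from Agilent software.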
“GTTGGACTTTGGACCTTTGTGTGTGTGTGTGCCTAGGGAGATTAGAGTATCGGTCGA”: the binding signal worked out at 7.93 log2 normalized intensity.

As for “TACTGAAAATGACCTTTGTTCCCTGCACTTGCCTAGGGAGATTAGAGTATCGGTCGA”, the binding signal came out at 7.15 log2 normalized intensity.

“AAGAAATAAAAACAGCTGGGTTCCAAAAGGGCCTAGGGAGATTAGAGTATCGGTCGA”: the binding signal is 0.155 log2 normalized intensity.

“TTCAAATTCTTTGCCATGACCTTTGAAGCCGCCTAGGGAGATTAGAGTATCGGTCGA”: the binding signal came to 6.75 log2 normalized intensity.

Consider “GCATCAGGGTCCACAAGGGTTTAAATCTGAGCCTAGGGAGATTAGAGTATCGGTCGA”, for which the binding signal came out at 1.03 log2 normalized intensity.

For the sequence “GAGGGTGGGTTCAAAGGTCAGAAAAAGCTGGCCTAGGGAGATTAGAGTATCGGTCGA”, the binding signal worked out at 6.66 log2 normalized intensity.

For “ATCCACCCATCCAAAGGTCAGCAATCTCAAGCCTAGGGAGATTAGAGTATCGGTCGA”, the binding signal is 2.93 log2 normalized intensity.

As for “AGTCCAAAGGTCAGCCGGGGAAGGTGCAGGGCCTAGGGAGATTAGAGTATCGGTCGA”, the binding signal is 5 log2 normalized intensity.

“ACACTGCCATTTAAAAGTTTCCCTTGATCAGCCTAGGGAGATTAGAGTATCGGTCGA”: the binding signal was 0.876 log2 normalized intensity.

On to “CTCTTTTCTTTGTACCGTATTTCAGACCACGCCTAGGGAGATTAGAGTATCGGTCGA”, for which the binding signal was 2.19 log2 normalized intensity.

Regarding “TAAAACCATGCAAATTGCTGACTTTCTGTGGCCTAGGGAGATTAGAGTATCGGTCGA”, the binding signal amounted to -0.773 log2 normalized intensity.

With “TCAGGCACAGCTCGACCTTTGACCTTCGGCGCCTAGGGAGATTAGAGTATCGGTCGA”, the binding signal was 10.2 log2 normalized intensity.

For the sequence “GTCTGATCTTCCTGAGGAGAGCAAAGATCAGCCTAGGGAGATTAGAGTATCGGTCGA”, the binding signal was determined as 2.54 log2 normalized intensity.

For the sequence “GTGCTATCTCAGCTCACTGTAACCTTTGCCGCCTAGGGAGATTAGAGTATCGGTCGA”, the binding signal was 3.93 log2 normalized intensity.

As for “CTGAGATAGTCATTCTTCTACAGTGTTTACGCCTAGGGAGATTAGAGTATCGGTCGA”, the binding signal came to 0.901 log2 normalized intensity.

In the case of “CTATCTGCCTGCAGGAGAGAGCAAAGTCCAGCCTAGGGAGATTAGAGTATCGGTCGA”, the binding signal turned out to be 7.16 log2 normalized intensity.

For the sequence “TCATTTCAGCCTTAACTCAAAAGGCCAAAGGCCTAGGGAGATTAGAGTATCGGTCGA”, the binding signal is -0.978 log2 normalized intensity.

“CAACTGGTATGTTAGATTAGTGTGCAGCTTGCCTAGGGAGATTAGAGTATCGGTCGA”: the binding signal is 0.891 log2 normalized intensity.

Take “GAGAGAATGACCCTTGCTTGACCCATTATGGCCTAGGGAGATTAGAGTATCGGTCGA”: the binding signal is 2.36 log2 normalized intensity.

In the case of “AGAACAAACAATGGTTTGGGACAAAGTTTGGCCTAGGGAGATTAGAGTATCGGTCGA”, the binding signal is 0.489 log2 normalized intensity.

With “CTCACATGAGCTAGAGCTCGTGTCATCTCTGCCTAGGGAGATTAGAGTATCGGTCGA”, the binding signal was -0.899 log2 normalized intensity.

For “ATTCCCTCCAGCAGGGGATGCCCTTTGACCGCCTAGGGAGATTAGAGTATCGGTCGA”, the binding signal was 8.91 log2 normalized intensity.

Take “ACTCCACATATTGTAGATAATACTGTGTCAGCCTAGGGAGATTAGAGTATCGGTCGA”: the binding signal was 0.275 log2 normalized intensity.

Take “GCTCCCTCCCCTCCTCCCTTGCTCACCCCAGCCTAGGGAGATTAGAGTATCGGTCGA”: the binding signal was 5.91 log2 normalized intensity.

Regarding “AATTACCATTCTTGAGGACAGGCCAAATCCGCCTAGGGAGATTAGAGTATCGGTCGA”, the binding signal was 0.0816 log2 normalized intensity.

In the case of “AAAAAACCCTAGAGATGTACACAGTTCAAAGCCTAGGGAGATTAGAGTATCGGTCGA”, the binding signal was found to be -0.874 log2 normalized intensity.

Regarding “TTCTTCCTGTTTGACCTTCGAACCCTTGCCGCCTAGGGAGATTAGAGTATCGGTCGA”, the binding signal was 9.01 log2 normalized intensity.

“ATAGTTGACCCTTGAACAATGTGGGGGTCGGCCTAGGGAGATTAGAGTATCGGTCGA”: the binding signal is 3.7 log2 normalized intensity.

Turning to “ATGACCTCTTTTAGTAACTGACTTTAACTTGCCTAGGGAGATTAGAGTATCGGTCGA”, the binding signal amounted to 1.5 log2 normalized intensity.

Consider “ATGGTGGAGGGTCTTGCTTTGATGTTGATGGCCTAGGGAGATTAGAGTATCGGTCGA”, for which the binding signal turned out to be 1.58 log2 normalized intensity.

Consider “CTATGTCAGGCCATTTCACCTTTGCCCTGTGCCTAGGGAGATTAGAGTATCGGTCGA”, for which the binding signal is 6.82 log2 normalized intensity.

For “CACCAGAAAAATGTACATGTGCAAAAGCACGCCTAGGGAGATTAGAGTATCGGTCGA”, the binding signal worked out at 0.628 log2 normalized intensity.

Turning to “GCTCAGCTGGTTGCCCCTTTGACCCTCGGGGCCTAGGGAGATTAGAGTATCGGTCGA”, the binding signal worked out at 6.11 log2 normalized intensity.

For the sequence “GATGCTAGGTTTGTGAGTCCAAAGGTCAGCGCCTAGGGAGATTAGAGTATCGGTCGA”, the binding signal came to 9.14 log2 normalized intensity.

With “AATTCTCATGGAGGACTTTGGCCTTTTGTGGCCTAGGGAGATTAGAGTATCGGTCGA”, the binding signal turned out to be 5.77 log2 normalized intensity.

Regarding “CATCTTTGAAGAGCACAGGGTCAGCAGATCGCCTAGGGAGATTAGAGTATCGGTCGA”, the binding signal stood at 1.17 log2 normalized intensity.

For “CTCTCCCTCCTCTCTGAGCAGTCAAACTGGGCCTAGGGAGATTAGAGTATCGGTCGA”, the binding signal turned out to be 1.96 log2 normalized intensity.

Consider “TCCCTCTGCTCCCCTGGCCTCACCCTTGTCGCCTAGGGAGATTAGAGTATCGGTCGA”, for which the binding signal was found to be 2.72 log2 normalized intensity.

Regarding “TTAGATCAGAGGTCTAATTCCCAAGGGTATGCCTAGGGAGATTAGAGTATCGGTCGA”, the binding signal stood at -0.435 log2 normalized intensity.

On to “CTGCTTTTATGACCTTTGACTGCAGAAGATGCCTAGGGAGATTAGAGTATCGGTCGA”, for which the binding signal was 5.27 log2 normalized intensity.

As for “CTTCTTTGCTTAAGCATAGCAAAAGTGACCGCCTAGGGAGATTAGAGTATCGGTCGA”, the binding signal was determined as 2.7 log2 normalized intensity.

Turning to “CCTAAAATTGACCTTTGATCACTCATGGGCGCCTAGGGAGATTAGAGTATCGGTCGA”, the binding signal amounted to 8.21 log2 normalized intensity.

“TCATCCGCATCTGAAGATAAGAGAAGTTGCGCCTAGGGAGATTAGAGTATCGGTCGA”: the binding signal is -0.83 log2 normalized intensity.

Regarding “ATATTAACCTTTGCCCCAGCTGTCACCCAGGCCTAGGGAGATTAGAGTATCGGTCGA”, the binding signal came out at 5.03 log2 normalized intensity.

Regarding “GGCCTTTGGACCCAGACTGAATCACACTACGCCTAGGGAGATTAGAGTATCGGTCGA”, the binding signal was 3.76 log2 normalized intensity.

As to “CCATAGCGAAGCCGGCGGCGGAATGCTTGTGCCTAGGGAGATTAGAGTATCGGTCGA”, the binding signal is -0.837 log2 normalized intensity.
